Reference: the supplement of paper PMC10037445
Over roughly 2,900 compounds, “NF-kB SEAP reporter activity, fold change vs agonist alone” has its median near 0.99; the highest 2% begin near 2.6. Only a selection was taken, and the highest values are over-represented in it overall.

Key:
RAW-Dual [1] = assay: NF-kB SEAP reporter activity, fold change vs agonist alone; cytotoxicity flag (confluency mask): cytotoxic (confluency <70% of control); higher = enhanced NF-kB activity
In short: (§1)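 RAW-Dual macrophages (50,000 cells/well in DMEM, 384-well plates) received 50 nL of library stock by pin tool, then a PRR agonist 1 h later, and were kept at 37 °C, 5% CO2. After 20 hours, supernatant was read for IRF by QuantiLuc luminescence and for NF-κB by QuantiBlue absorbance at 620 nm. Reporter activity is fold change over agonist-alone wells. Cytotoxic wells had IncuCyte confluency below 70% of agonist controls in both mask sets.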

RAW-Dual [2] = assay: NF-kB SEAP reporter activity, fold change vs agonist alone; higher = enhanced NF-kB activity
In short: as §1

RAW-Dual [3] = assay: NF-kB SEAP reporter activity, fold change vs agonist alone; cytotoxicity flag (confluency mask): not cytotoxic; higher = enhanced NF-kB activity
In short: as §1

[4] = agonist: ODN 1826 (TLR9) 0.5 ug/mL
[5] = agonist: Pam2CSK4 (TLR2/6) 0.1 ug/mL
[6] = agonist: Pam3CSK4 (TLR2/1) 0.1 ug/mL
[7] = library stock concentration (final ~1000-fold dilution): 10 mM, cytotoxicity flag (confluency mask): cytotoxic (confluency <70% of control), agonist: Imiquimod (TLR7) […]
[8] = library stock concentration (final ~1000-fold dilution): 10 mM, cytotoxicity flag (confluency mask): cytotoxic (confluency <70% of control), agonist: MPLA (TLR4) […]
[9] = library stock concentration (final ~1000-fold dilution): 10 mM water, cytotoxicity flag (confluency mask): not cytotoxic, agonist: MPLA (TLR4) […]
[10] = library stock concentration (final ~1000-fold dilution): 10 mM, cytotoxicity flag (confluency mask): not cytotoxic, agonist: Imiquimod (TLR7) […]
[11] = library stock concentration (final ~1000-fold dilution): 10 mM, cytotoxicity flag (confluency mask): not cytotoxic, agonist: MPLA (TLR4) […]

Cl.OCCNCc1ccc(OCc2ccc(F)cc2)c(OCc2ccc(F)cc2)c1 (library stock concentration (final ~1000-fold dilution): 10 mM)
NF-kB SEAP reporter activity (RAW-Dual [1]; agonist: LPS (TLR4) 0.1 ug/mL): 0.702
NF-kB SEAP reporter activity (RAW-Dual [1]; [4]): 0.629
NF-kB SEAP reporter activity (RAW-Dual [1]; [5]): 0.301
NF-kB SEAP reporter activity (RAW-Dual [1]; [6]): 0.354

Cl.OCCNCc1ccc(OCc2ccc(F)cc2)c(OCc2ccc(F)cc2)c1
NF-kB SEAP reporter activity (RAW-Dual [2]; [7]): 1.41
NF-kB SEAP reporter activity (RAW-Dual [2]; [8]): 1.5

Cl.N=C(N)NCCCCC(N)C(=O)O (centres undefined) (library stock concentration (final ~1000-fold dilution): 10 mM water)
NF-kB SEAP reporter activity (RAW-Dual [3]; agonist: LPS (TLR4) 0.1 ug/mL): 1.17
NF-kB SEAP reporter activity (RAW-Dual [3]; [4]): 1.12
NF-kB SEAP reporter activity (RAW-Dual [3]; [5]): 1.21
NF-kB SEAP reporter activity (RAW-Dual [3]; [6]): 0.923

Cl.N=C(N)NCCCCC(N)C(=O)O (centres undefined)
NF-kB SEAP reporter activity (RAW-Dual [2]; [9]): 1.08

CCCCNc1ncc2c(-c3ccc(CN4CCN(C)CC4)cc3)cn(C3CCC(O)CC3)c2n1.Cl (centres undefined)
NF-kB SEAP reporter activity (RAW-Dual [2]; [7]): 0.547
NF-kB SEAP reporter activity (RAW-Dual [2]; [8]): 0.322

CCCCNc1ncc2c(-c3ccc(CN4CCN(C)CC4)cc3)cn(C3CCC(O)CC3)c2n1.Cl (centres undefined) (library stock concentration (final ~1000-fold dilution): 10 mM)
NF-kB SEAP reporter activity (RAW-Dual [1]; agonist: LPS (TLR4) 0.1 ug/mL): 0.236
NF-kB SEAP reporter activity (RAW-Dual [1]; [4]): 0.351
NF-kB SEAP reporter activity (RAW-Dual [1]; [5]): 0.128
NF-kB SEAP reporter activity (RAW-Dual [1]; [6]): 0.192

CCn1cc(-c2ccnc3[nH]c(-c4cccc(CN(C)C)c4)cc23)c(-c2ccc(NC(=O)N(C)C)cc2)n1 (library stock concentration (final ~1000-fold dilution): 10 mM)
NF-kB SEAP reporter activity (RAW-Dual [3]; agonist: LPS (TLR4) 0.1 ug/mL): 6.43
NF-kB SEAP reporter activity (RAW-Dual [3]; [4]): 0.432
NF-kB SEAP reporter activity (RAW-Dual [3]; [5]): 1.83
NF-kB SEAP reporter activity (RAW-Dual [3]; [6]): 3.76

CN(C)C(=O)Nc1cccc(-c2ccc(N(C)C)cc2)c1 (library stock concentration (final ~1000-fold dilution): 10 mM)
NF-kB SEAP reporter activity (RAW-Dual [3]; agonist: LPS (TLR4) 0.1 ug/mL): 1.52
NF-kB SEAP reporter activity (RAW-Dual [3]; [4]): 1.08
NF-kB SEAP reporter activity (RAW-Dual [3]; [5]): 0.914
NF-kB SEAP reporter activity (RAW-Dual [3]; [6]): 1.01

CCn1cc(-c2ccnc3[nH]c(-c4cccc(CN(C)C)c4)cc23)c(-c2ccc(NC(=O)N(C)C)cc2)n1
NF-kB SEAP reporter activity (RAW-Dual [2]; [10]): 3.13
NF-kB SEAP reporter activity (RAW-Dual [2]; [11]): 2.67

CN(C)C(=O)Nc1cccc(-c2ccc(N(C)C)cc2)c1
NF-kB SEAP reporter activity (RAW-Dual [2]; [10]): 0.998
NF-kB SEAP reporter activity (RAW-Dual [2]; [11]): 0.985

CS(=O)(=O)O.O=C(Nc1cccc(Cl)c1)Nc1ncc(CCNc2ncnc3ccsc23)s1 (library stock concentration (final ~1000-fold dilution): 10 mM)
NF-kB SEAP reporter activity (RAW-Dual [1]; agonist: LPS (TLR4) 0.1 ug/mL): 1
NF-kB SEAP reporter activity (RAW-Dual [1]; [4]): 0.54
NF-kB SEAP reporter activity (RAW-Dual [1]; [5]): 0.153
NF-kB SEAP reporter activity (RAW-Dual [1]; [6]): 0.292

CS(=O)(=O)O.O=C(Nc1cccc(Cl)c1)Nc1ncc(CCNc2ncnc3ccsc23)s1
NF-kB SEAP reporter activity (RAW-Dual [2]; [7]): 0.503
NF-kB SEAP reporter activity (RAW-Dual [2]; [8]): 0.512

CCCCCCOc1cc(C)c(O)c(C)c1C (library stock concentration (final ~1000-fold dilution): 10 mM)
NF-kB SEAP reporter activity (RAW-Dual [1]; agonist: LPS (TLR4) 0.1 ug/mL): 0.406
NF-kB SEAP reporter activity (RAW-Dual [1]; [4]): 0.234
NF-kB SEAP reporter activity (RAW-Dual [1]; [5]): 0.154
NF-kB SEAP reporter activity (RAW-Dual [1]; [6]): 0.209

CCCCCCOc1cc(C)c(O)c(C)c1C
NF-kB SEAP reporter activity (RAW-Dual [2]; [7]): 0.313
NF-kB SEAP reporter activity (RAW-Dual [2]; [8]): 1.36

c1cc(-c2cnn3cc(-c4ccc(OCCN5CCCCC5)cc4)cnc23)ccn1 (library stock concentration (final ~1000-fold dilution): 2 mM)
NF-kB SEAP reporter activity (RAW-Dual [3]; agonist: LPS (TLR4) 0.1 ug/mL): 1.38
NF-kB SEAP reporter activity (RAW-Dual [3]; [4]): 0.365
NF-kB SEAP reporter activity (RAW-Dual [3]; [5]): 1.32
NF-kB SEAP reporter activity (RAW-Dual [3]; [6]): 1.28

Cl.Cl.c1cc(-c2cnn3cc(-c4ccc(OCCN5CCCCC5)cc4)cnc23)ccn1
NF-kB SEAP reporter activity (RAW-Dual [2]; library stock concentration (final ~1000-fold dilution): 10 mM water, cytotoxicity flag (confluency mask): not cytotoxic, agonist: Imiquimod (TLR7) […]): 0.944
NF-kB SEAP reporter activity (RAW-Dual [2]; [9]): 1.2

c1cc(-c2cnn3cc(-c4ccc(OCCN5CCCCC5)cc4)cnc23)ccn1
NF-kB SEAP reporter activity (RAW-Dual [2]; library stock concentration (final ~1000-fold dilution): 2 mM, cytotoxicity flag (confluency mask): not cytotoxic, agonist: Imiquimod (TLR7) […]): 0.841
NF-kB SEAP reporter activity (RAW-Dual [2]; library stock concentration (final ~1000-fold dilution): 2 mM, cytotoxicity flag (confluency mask): not cytotoxic, agonist: MPLA (TLR4) […]): 1.08

O=C(NC(C1CC1)C(F)(F)F)c1cc(-c2cnn3cc(-c4ccc(F)cc4)cnc23)cs1 (centres undefined)
NF-kB SEAP reporter activity (RAW-Dual [2]; [10]): 1.28
NF-kB SEAP reporter activity (RAW-Dual [2]; [11]): 1.98

Cl.Cl.c1cc(-c2cnn3cc(-c4ccc(OCCN5CCCCC5)cc4)cnc23)ccn1 (library stock concentration (final ~1000-fold dilution): 10 mM water)
NF-kB SEAP reporter activity (RAW-Dual [3]; agonist: LPS (TLR4) 0.1 ug/mL): 1.69
NF-kB SEAP reporter activity (RAW-Dual [3]; [4]): 0.252
NF-kB SEAP reporter activity (RAW-Dual [3]; [5]): 1.44
NF-kB SEAP reporter activity (RAW-Dual [3]; [6]): 1.92

O=C(NC(C1CC1)C(F)(F)F)c1cc(-c2cnn3cc(-c4ccc(F)cc4)cnc23)cs1 (centres undefined) (library stock concentration (final ~1000-fold dilution): 10 mM)
NF-kB SEAP reporter activity (RAW-Dual [3]; agonist: LPS (TLR4) 0.1 ug/mL): 2.68
NF-kB SEAP reporter activity (RAW-Dual [3]; [4]): 1.73
NF-kB SEAP reporter activity (RAW-Dual [3]; [5]): 2.46
NF-kB SEAP reporter activity (RAW-Dual [3]; [6]): 3.14

CCC(=C(c1ccccc1)c1ccc(OCCN(C)C)cc1)c1ccccc1
NF-kB SEAP reporter activity (RAW-Dual [2]; [7]): 1.53
NF-kB SEAP reporter activity (RAW-Dual [2]; [8]): 1.52

CCC(=C(c1ccccc1)c1ccc(OCCN(C)C)cc1)c1ccccc1 (library stock concentration (final ~1000-fold dilution): 10 mM)
NF-kB SEAP reporter activity (RAW-Dual [1]; agonist: LPS (TLR4) 0.1 ug/mL): 0.687
NF-kB SEAP reporter activity (RAW-Dual [1]; [4]): 0.447
NF-kB SEAP reporter activity (RAW-Dual [1]; [5]): 0.398
NF-kB SEAP reporter activity (RAW-Dual [1]; [6]): 0.525

Cc1ccccc1C(OCCN(C)C)c1ccccc1.Cl (centres undefined)
NF-kB SEAP reporter activity (RAW-Dual [2]; [10]): 1.38
NF-kB SEAP reporter activity (RAW-Dual [2]; [11]): 1.13

Cc1ccccc1C(OCCN(C)C)c1ccccc1.Cl (centres undefined) (library stock concentration (final ~1000-fold dilution): 10 mM)
NF-kB SEAP reporter activity (RAW-Dual [3]; agonist: LPS (TLR4) 0.1 ug/mL): 1.29
NF-kB SEAP reporter activity (RAW-Dual [3]; [4]): 0.935
NF-kB SEAP reporter activity (RAW-Dual [3]; [5]): 0.934
NF-kB SEAP reporter activity (RAW-Dual [3]; [6]): 0.932

CCN(CC)CCCCNc1ncc2cc(-c3cc(OC)cc(OC)c3)c(NC(=O)NC(C)(C)C)nc2n1 (library stock concentration (final ~1000-fold dilution): 10 mM)
NF-kB SEAP reporter activity (RAW-Dual [1]; agonist: LPS (TLR4) 0.1 ug/mL): 0.324
NF-kB SEAP reporter activity (RAW-Dual [1]; [4]): 0.891
NF-kB SEAP reporter activity (RAW-Dual [1]; [5]): 1.72
NF-kB SEAP reporter activity (RAW-Dual [1]; [6]): 1.56

COc1cc(OC)cc(-c2cc3cnc(N)nc3nc2NC(=O)NC(C)(C)C)c1 (library stock concentration (final ~1000-fold dilution): 10 mM)
NF-kB SEAP reporter activity (RAW-Dual [3]; agonist: LPS (TLR4) 0.1 ug/mL): 5.36
NF-kB SEAP reporter activity (RAW-Dual [3]; [4]): 1.02
NF-kB SEAP reporter activity (RAW-Dual [3]; [5]): 0.578
NF-kB SEAP reporter activity (RAW-Dual [3]; [6]): 0.747
